# Bioassay records as filed in PubChem.
# TDP1 cell CPT: growth inhibition of DT40 Tdp1-/-;hTDP1 cells with camptothecin (screen for TDP1 inhibitors); chicken DT40 Tdp1-/-;hTDP1 cells + 20 nM CPT, ATP luminescence, 48 h; Potency, µM (doses to about 46.2 µM), actives largely listed as inhibitors; 12% of 420,000 active; AID 686979; note: nearly all actives have a fitted effect of over 55% in size
#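 Chicken DT40 Tdp1-/- cells complemented with human TDP1, 400 cells/well, exposed to compounds plus 20 nM camptothecin for at least 48 h at 37 C; viability read as ATP content by CellTiter-Glo luminescence.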
# HepG2 viability: counter-screen for TGF-b inhibitors: cytotoxicity in HepG2 cells; HepG2 CAGA-GFP viability, ATP luminescence, 18 h; Potency, µM (titrated, usually from 46.1 µM), usual class: cytotoxic; 0.76% of 410,000 active; AID 588856
#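 CellTiter-Glo luminescence gave cytotoxicity after 18 hours at 37 degrees C. The cells were HepG2 CAGA-GFP in 1% FBS DMEM, stimulated with 500 pg/mL TGF-beta after compound addition. %Activity was normalised to no-cell wells (complete cell-killing) and DMSO (no toxicity), and curves were fitted and classified.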
# HT1080 IDH1KD tx: kills HT-1080 cells with IDH1 knockdown. HT-1080 IDH1 knockdown viability, ATP luminescence, 48 h. Potency, µM (doses to about 46.1 µM), actives largely listed as cytotoxic. 2% of 360,000 active. AID 686971
#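 Assay cells: HT-1080 with IDH1 knockdown, 750 per well, RPMI/5% FBS. Exposure: 48 h at 37 °C following 2 h pre-incubation. Read: CellTiter-Glo luminescence; fitted concentration-response, curve class assigned.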
# HT1080-NT tox: kills 2HG-producing HT-1080-NT fibrosarcoma cells | Potency, µM (doses to about 46.1 µM), most hits filed as cytotoxic | 1.6% of 360,000 active | AID 686970 | HT-1080-NT fibrosarcoma viability, CellTiter-Glo ATP luminescence, 48 h;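 note: NT is the 2HG producing partner of a matched IDH1 knockdown line; nearly all actives have a fitted effect of over 55% in size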
#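 Viability by CellTiter-Glo luminescence after 48 h compound exposure at 37C of HT-1080-NT cells (750/well, RPMI, 5% FBS). % activity scaled between DMSO wells and medium-only wells, then curve-fitted and categorized by curve class.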
# DT40 TDP1 no CPT: qHTS for Inhibitors of human tyrosyl-DNA phosphodiesterase 1 (TDP1): qHTS in cells in absence of CPT. Potency, µM (titrated, usually from 46.2 µM), actives largely listed as inhibitors. 15% of 420,000 active. DT40 Tdp1-/- hTDP1 cells, no CPT, ATP luminescence, 48 h; note: nearly all actives have a fitted effect of over 55% in size
#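 Luminescent ATP content (CellTiter-Glo) served as the growth readout. Knockout chicken DT40 cells expressing human TDP1 were exposed to compounds without camptothecin for a minimum 48 hr at 37 °C.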
# TGFb SMAD3 inh: TGF-b pathway inhibition | HepG2 CAGA-GFP TGF-b/SMAD3 reporter, GFP fluorescence, 18 h; TGF-beta stimulated, 500 pg/mL final | Potency, µM (highest dose often 46.1 µM), usual class: inhibitors | 1.2% of 410,000 active; note: nearly all actives have a fitted effect of over 65% in size
#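 Read-out: total well GFP (ex488/em500-530) summed from mean per-cell fluorescence. Cells: HEPG2 CAGA-GFP, 1% FBS DMEM, 18 h at 37 degrees C with 500 pg/mL final TGF-beta. Unstimulated wells served as the full-inhibition control; stimulated DMSO wells = 0%.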
# Hits are given with their value; n = inactive; u = inconclusive; x = no result given; [ ] = remark or other dose. A selection: hits, their analogues and other compounds. The true share with any hit is near 17%. Calls come from the whole dose curve; as a rule, active = well fitted curve in the direction sought with a large enough effect; inconclusive = small, poorly fitted or top-dose-only effect, or another doubt; inactive = no such curve, though single readings can be large; an effect the other way counts as inactive or inconclusive.
SMILES,TDP1 cell CPT,HepG2 viability,HT1080 IDH1KD tx,HT1080-NT tox,DT40 TDP1 no CPT,TGFb SMAD3 inh
CC(=O)N(Cc1ccc(F)cc1)c1cccc(C)c1C,u,n,n,n,21µM,n
CC(=O)/C=C\c1ccccc1OC(=O)c1cc2ccccc2oc1=O,n,n,n,n,n,n
Cc1ccccc1-c1cc2nc(Oc3cccc4ccccc34)n(C)c(=O)c2s1,n,n,n,n,n,n
NCCCC[C@@H](C(=O)NCCCCCCCCCCC(=O)N1CCNCC1)n1cc(CCO)nn1,n,n,n,n,n,n
COc1cc(/C=N/NC(=S)NCc2ccco2)cc(OC)c1OC,16µM,n,n,n,u,n
Cc1ccc(S(=O)(=O)N2C[C@H]3n4c(=O)ccc(=O)n4C[C@H](OC(=O)NCC4CCCCC4)[C@@]3(O)C2)cc1,2.59µM,n,u,20.6µM,3.66µM,u
CCn1c(=O)cc(OCC(=O)N(C)c2cc(Cl)ccc2C)c2ccccc21,21µM,n,x,x,23µM,u
COc1ccc(-n2nc(C(=O)NCC(=O)N3CCN(Cc4ccccc4)CC3)c3ccccc3c2=O)cc1,23µM,n,n,n,u,n
C[n+]1ccnc2ccccc21,1.4µM,n,x,x,4µM,5µM
COCCN1CCN(Cc2ccc(C(=O)NC(C)C)cc2)C(=O)C1=O,n,n,x,x,n,n
CCCCNC(=O)c1cn(CC)c2ccc(S(=O)(=O)N3CCCCCC3)cc2c1=O,n,n,n,n,u,n
O=C(Nc1ccc(-c2csc(Nc3ccccc3)n2)cc1)c1cc([N+](=O)[O-])cc(C(F)(F)F)c1,u,n,n,n,18µM,u
O=C(O)c1ccc(C2SCC(=O)N2Cc2ccccc2)cc1 (stereo not drawn),n,n,n,n,n,n
Cc1cc(C)c2nc(NNC(=O)c3ccc(S(=O)(=O)N4CCc5ccccc5C4)cc3)sc2c1,5.2µM,n,6.5µM,u,4.6µM,u
Fc1cc(NC(=S)NCc2ccc(CNC(=S)Nc3ccc(Cl)c(F)c3)cc2)ccc1Cl,u,2.8µM,n,n,13µM,u
CCn1cc(C(=O)NCc2ccc(C)cc2)c(=O)c2cc(S(=O)(=O)N3CCCCCC3)ccc21,15µM,n,x,x,21µM,n
O=[N+]([O-])c1cccnc1N/N=C/c1ccccc1O,u,n,u,u,9.2µM,n
COc1ccc(CCNc2nc(-c3ccc(F)cc3)c(CC(=O)O)s2)cc1OC,15µM,n,n,n,26µM,n
CCCc1nc2ccccc2c(=O)n1N,n,n,n,n,n,n
Cc1nc(-c2ccc(Cl)cc2)sc1CCNC(=O)c1ccc(C(F)(F)F)cc1,8.2µM,n,x,x,12µM,n
C=CC[C@@H](CC(=O)N(CCO)Cc1ccccc1)C(=O)NCCOC(=O)[C@@H](CC=C)Cc1ccc(F)cc1,20.6µM,n,n,n,13µM,n
COCCCNc1nc2c(-c3ccccc3)nnn2c2ccccc12,n,n,x,x,u,n
Cc1c(C(=O)NCC2Cc3cccc(-c4cncnc4)c3O2)c(-c2ccccc2)nn1-c1ccccc1 (stereo not drawn),n[9.04 µM],x,x,x,n,x
COCCNC(=O)CN(CCc1ccccc1)S(=O)(=O)c1ccc(OC)cc1,n,n,n,n,n,n
O=c1cc(-c2ccccc2)oc2ccc(Cl)cc12,n,n,u,n,n,n
SMILES,TDP1 cell CPT,HepG2 viability,HT1080 IDH1KD tx,HT1080-NT tox,DT40 TDP1 no CPT,TGFb SMAD3 inh
Cn1c(/C=N/Nc2nc3ccccc3[nH]2)nc2ccccc21,u,n,u,n,29µM,u
OC(c1ccc(Cl)cc1)c1ncc(-c2ccccc2F)[nH]1 (stereo not drawn),n,n,n,n,u,n
O=C(NCc1ccc2c(c1)OCO2)c1ccc(S(=O)(=O)N2CCCCC2)cc1,n,n,n,n,n,n
COc1ccc(CCC2(C)OCC(CCCCO)O2)cc1 (stereo not drawn),n,n,n,n,n,n
CCOC(=O)c1c(NC(=O)c2ccc(-n3cnnn3)cc2)sc2c1CCCC2,12µM,n,n,n,16µM,n
Cc1sc(=NC(=O)c2ccco2)n(C)c1-c1ccc(F)cc1,u,n,n,n,16µM,n
O=c1[nH][nH]c2c1[C@H](C1CCCC1)O[C@H](CCc1ccccc1)C2,21µM,x,n,n,18µM,x
C=CCOc1ccc(CNCC2CCCO2)cc1 (stereo not drawn),u,n,n,n,n,n
O=C(NC1CCN(Cc2ccc(Cl)cc2Cl)CC1)c1ccccc1,21µM,n,n,n,18µM,n
COc1ccc(CCNC(=O)c2ccc3c(c2)N(Cc2ccc(F)cc2)C(=O)CS3)cc1OC,14.6µM,n,x,x,16.4µM,u
Cc1ccc(S(=O)(=O)NCC23C=CC(O2)C2C(=O)N(c4ccccc4)C(=O)C23)cc1 (stereo not drawn),u,n,n,n,u,n
C=CCn1c(CCC(O)CCCCC)n[nH]c1=S (stereo not drawn),n,n,n,n,n,n
CC(=O)NC(c1ccccc1)c1nc(-c2cccs2)cs1 (stereo not drawn),n,n,n,n,u,n
COc1ccc(S(=O)(=O)N(C(=O)C(C)C)c2ccc3oc(=O)sc3c2)cc1,10µM,n,u,u,16µM,n
COc1cccc(C2/C(=C(\O)c3ccc4c(c3)OCCO4)C(=O)C(=O)N2Cc2cccnc2)c1 (stereo not drawn),n,n,n,n,n,n
CC(C)c1ccc(Nc2nc3c(S(=O)(=O)c4ccc(Br)cc4)nnn3c3ccsc23)cc1,u,n,x,x,u,n
CC(=O)c1ccc(S(=O)(=O)N2CCC(c3nc4ccccc4[nH]3)CC2)cc1,u,n,n,n,u,n
NCCCC[C@H]1CNC(=S)N1CCCCC1CCCCC1,9.2µM,n,n,n,7.3µM,u
Cc1ccc(NC(=S)NCC23C=CC(O2)C2C(=O)N(c4ccc(C)cc4)C(=O)C23)cc1 (stereo not drawn),18µM,n,n,n,u,u
CCN(CC)c1ccc(SS(=O)(=O)O)cc1,n,n,n,n,n,n
COc1ccc(-n2nc(C(=O)NCC(=O)NCCc3ccc(OC)c(OC)c3)c3ccccc3c2=O)cc1Cl,u,n,n,n,13µM,n
